Source: PubChem
SNCA viab count: cell viability loss counter-screen; HEK-293-SNCA-luc viability, GF-AFC fluorescence, 24 h; Potency, µM (doses to about 57.1 µM), actives largely listed as cytotoxic; actives 0.12% (n = 150,000); AID 1671193; further: nearly all actives have a fitted effect of over 30% in size
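HEK-293-SNCA-luc cells (1500/well) plated 24 h, then exposed 24 h to a dilution series; GF-AFC added 30 min at 37C, fluorescence 405/540 nm; normalised to medium-only and DMSO wells, Hill fit.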
KDM5B inh: inhibitors of human KDM5B histone demethylase; Q9UGL1; KDM5B demethylase, FDH-coupled NADH fluorescence (FDH is formaldehyde dehydrogenase); Potency, µM (highest dose often 57.7 µM), usual class: inhibitors; actives 2.6% (n = 220,000); AID 1347165; further: nearly all actives have a fitted effect of over 70% in size
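Compound dilutions met 200 nM (final) KDM5BΔAP for 10 min at room temperature before substrate addition. The substrate mix held 12.5 µM H3K4me3 with cofactors 25 µM α-ketoglutarate and 50 µM Fe²⁺. NADH signal gain over 30 min defined activity.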
SNCA expr inhib: inhibitors of alpha-synuclein (SNCA) gene expression; HEK-293 SNCA-luciferase knock-in, luminescence, 24 h; Potency, µM (highest dose often 57.2 µM), actives largely listed as inhibitors; actives 0.17% (n = 140,000); AID 1671194; further: nearly all actives have a fitted effect of over 45% in size
IP6K1 inh: blocks human inositol hexakisphosphate kinase 1 | AID 1645851 | IP6K1 kinase, ADP-Glo luminescence, 2 h; active compounds read low | Q92551 | actives 0.81% (n = 140,000) | activity change, % (series mostly up to about 58 µM); in the data active means activity change below about -25%
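ADP-Glo luminescence measures ADP made by human IP6K1 during a 2 h RT reaction with ATP/IP6 (mix at 1.3 mM/130 uM); top library doses 57.5 and 19.1 uM final.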
A number is an active result; ! = not confirmed by another sample; [ ] = another dose, or the depositor's remark. This is a sample that favours compounds with a hit; in the whole collection about 2.8% have one here. Unless noted, the call rests on the fitted dose curve; in most records, active means well fitted curve in the direction sought with a large enough effect; inconclusive means small, poorly fitted or top-dose-only effect, or another doubt; inactive means no such curve, though single readings can be large; an effect the other way counts as inactive or inconclusive.

For COc1ccc(-c2cc3c(=O)n(CCNC(=O)c4ccc(N(C)C)cc4)ccn3n2)cc1 the results were SNCA viab count inactive, KDM5B inh 25µM, SNCA expr inhib inactive and IP6K1 inh inactive.
Screening O=Cc1ccc(-c2cncc(C(=O)O)c2)cc1 returned SNCA viab count inactive, KDM5B inh 100µM, SNCA expr inhib inactive and IP6K1 inh inactive.
`CN1CC(=O)N(c2ccccc2F)Cc2c(NC3CCNCC3)ncnc21` gave SNCA viab count inactive, KDM5B inh inconclusive, SNCA expr inhib inactive and IP6K1 inh inactive.
For CCCNC(=O)Cn1ccn2nc3c(c2c1=O)CCCC3 the results were SNCA viab count inactive, KDM5B inh inactive, SNCA expr inhib inactive and IP6K1 inh inactive.
`COc1ccc(-c2cn3c(n2)sc2cc(C(=O)NCCCN4CCCCC4)ccc23)cc1` gave SNCA viab count inconclusive, KDM5B inh inconclusive, SNCA expr inhib inactive and IP6K1 inh inactive.
For O=C(c1ccccc1OC(F)F)N1CCCCC1 the results were KDM5B inh inactive.
Screening CCOc1ccccc1CN1CCC2(CCN([S+](=O)([O-])c3ccc(C)cc3)CC2)Oc2ccccc21 returned SNCA viab count inconclusive, KDM5B inh inconclusive, SNCA expr inhib inactive and IP6K1 inh inactive.
For Cc1ccc(CNC(=O)CCc2ccnc(N3CCCC3)c2)cc1 the results were SNCA viab count inactive, KDM5B inh 32µM, SNCA expr inhib inactive and IP6K1 inh inactive.
CN(C)c1nccnc1OC1CCN(C(=O)NCCc2ccccc2)C1 (configuration not stated) was read as SNCA viab count inactive, KDM5B inh inactive, SNCA expr inhib inactive and IP6K1 inh inactive.
`O=C1COc2ccc(-c3ccncc3)nc2CN1Cc1ccc(F)cc1` gave SNCA viab count inactive, KDM5B inh 25µM, SNCA expr inhib inactive and IP6K1 inh inactive.
Screening Cc1cn2nc(C(=O)Nc3ccc(F)c(F)c3)cc2c(N(C)Cc2ccccc2)n1 returned SNCA viab count inactive, KDM5B inh 32µM, SNCA expr inhib inactive and IP6K1 inh inactive.
For Nc1nc2c(c(=O)[nH]1)CCN(C(=O)CC(c1ccccc1)c1ccco1)C2 (configuration not stated) the results were SNCA viab count inactive, KDM5B inh 18µM, SNCA expr inhib inactive and IP6K1 inh inactive.
Screening Cc1nc(C)c(C(=O)Nc2nn(Cc3ccccc3)c3cccc(OC(C)C)c23)o1 returned SNCA viab count inactive, KDM5B inh inactive, SNCA expr inhib inactive and IP6K1 inh inactive.
For COc1ccc(-c2cc(C(=O)NCc3ccnc(N)c3)c3c(c2)ncn3C)cc1 the results were SNCA viab count inactive, KDM5B inh 39.8µM, SNCA expr inhib inactive and IP6K1 inh inactive.
`COc1ccc(-c2noc(-c3nc(Cc4ccccc4)no3)n2)cc1` gave SNCA viab count inactive, KDM5B inh 32µM, SNCA expr inhib inactive and IP6K1 inh inactive.
CCC1(CC)CCN(C(=O)CC2COc3ccc(C(=O)N(C)C)cc3N2C)C1 (configuration not stated) was read as SNCA viab count inactive, KDM5B inh inactive, SNCA expr inhib inactive and IP6K1 inh inactive.
Screening COc1ccc(CC(=O)N[C@@H]2CN(C)C[C@H]2CN(C)C)cc1 returned SNCA viab count inactive, KDM5B inh inactive, SNCA expr inhib inactive and IP6K1 inh inactive.
For O=C(NCCCn1cccn1)c1cccnc1N1CC2CC(C1)[C@H]1CCCC(=O)N1C2 (some centres not stated) the results were SNCA viab count inactive, KDM5B inh 28.2µM, SNCA expr inhib inactive and IP6K1 inh inactive.
O=C(N/N=C/C=C/c1ccccc1[N+](=O)[O-])c1ccccc1NS(=O)(=O)c1cccs1 was read as KDM5B inh inactive.
COc1ccc(-n2nc3n(c2=O)CCN(CC2CCCCC2)C3)cc1 was read as SNCA viab count inactive, KDM5B inh inconclusive, SNCA expr inhib inactive and IP6K1 inh inactive.
`COc1ccc(-c2noc(CN(C(=O)c3cccs3)C3CCCCC3)n2)cc1` gave KDM5B inh inactive.
`C=CCN1CCN(C(=O)c2c(C)oc3c2CN(Cc2ccc(F)cc2)CC3)CC1` gave SNCA viab count inactive, KDM5B inh inactive, SNCA expr inhib inactive and IP6K1 inh inactive.
Screening CC1(O)CCCN(c2ccc(-c3nc(CCCc4ccccc4)no3)cn2)C1 (configuration not stated) returned SNCA viab count inactive, KDM5B inh 22µM, SNCA expr inhib inactive and IP6K1 inh inactive.
For COc1ccccc1C(=O)N[C@H]1[C@H](O)[C@H](O)C[C@@H]1c1ccc(N2CCOCC2)nc1 the results were SNCA viab count inactive, KDM5B inh inconclusive, SNCA expr inhib inactive and IP6K1 inh inactive.
Cn1cccc1C(=O)N1CC(Oc2cccc(-c3nc(-c4ccccc4)no3)c2)C1 was read as SNCA viab count inactive, KDM5B inh 32µM, SNCA expr inhib inactive and IP6K1 inh inactive.
For CSC1=N/C(=C\c2cccs2)C(=O)S1 the results were KDM5B inh inactive.
`CN(Cc1cccnc1)c1ccc2ncc(Nc3cccc(N[S+](C)(=O)[O-])c3)n2n1` gave SNCA viab count inactive, KDM5B inh 18µM, SNCA expr inhib inactive and IP6K1 inh inactive.
For O=C(NCCCn1ccnc1)c1ccc2nc(-c3ccc(F)cc3)cn2c1 the results were SNCA viab count inactive, KDM5B inh 32µM, SNCA expr inhib inactive and IP6K1 inh inactive.
Cc1ccc(-c2nnc3ccc(NCCc4ccccn4)nn23)nc1 was read as SNCA viab count inactive, KDM5B inh inconclusive, SNCA expr inhib inactive and IP6K1 inh inactive.
COc1ccc(CC(=O)NC2CCN(C(=O)c3cccc(-c4ccc(OC)nn4)c3)CC2)cc1 was read as IP6K1 inh inactive.
`Cc1ccc(-c2cc3c(=O)n(CCNC(=O)C4CCCCC4)ccn3n2)c(C)c1` gave SNCA viab count inactive, KDM5B inh inactive, SNCA expr inhib inactive and IP6K1 inh inactive.
`Cc1cn2nc(C(=O)Nc3ccc4c(c3)OCO4)cc2c(N(C)Cc2ccccc2)n1` gave SNCA viab count inactive, KDM5B inh inconclusive, SNCA expr inhib inactive and IP6K1 inh inactive.
For COc1ccc(-c2cc(C(=O)NC3CC3)c3c(C)nn(-c4ccccc4)c3n2)cc1 the results were SNCA viab count inactive, KDM5B inh 79µM, SNCA expr inhib inactive and IP6K1 inh inactive.
`COC(=O)c1c(NC(C)=O)c2cc(NC3CCN(C(C)=O)CC3)cnc2n1CC1CCCO1` (configuration not stated) gave SNCA viab count inconclusive, KDM5B inh 20µM, SNCA expr inhib inactive and IP6K1 inh inactive.
For Cc1cc(C)c(CNC(=O)c2nc(-c3cccnc3)cc3c2ccn3C(C)C)c(=O)[nH]1 the results were SNCA viab count inactive, KDM5B inh inactive, SNCA expr inhib inactive and IP6K1 inh inactive.
`CCN(CC)c1cc(CCC(=O)NCc2ccc(Cl)cc2)ccn1` gave SNCA viab count inactive, KDM5B inh 22µM, SNCA expr inhib inactive and IP6K1 inh inactive.
